From PubChem
D1 agonist = Allosteric Agonists of the Human D1 Dopamine Receptor: qHTS. D(1A) dopamine receptor (Homo sapiens), P21728. activation, % at 2 µM. HEK293 T-REx D1 cells, calcium flux, agonist mode. AID 504660, 2011. 360,000 compounds, 1% hits; note: 0% is about no effect
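Tetracycline-induced HEK293 TREx D1 cells, force-coupled to calcium signalling, were dye-loaded with a no-wash calcium kit. Compound was pin-added after a 10 s baseline. Fluorescence was read kinetically at 1 cycle/s for 180 s, with calcium rises flagged as agonism.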
D1 antag = Antagonist of Human D 1 Dopamine Receptor: qHTS; 360,000 compounds, 3.2% hits; D(1A) dopamine receptor (Homo sapiens), P21728; activity change, negative = inhibition, % at 10 µM; HEK293 TREx D1 cells, calcium flux, dopamine EC80; hits give low values; AID 504652, 2011; in the data active = activity change below about -30%; note: % is set by controls: 0 for no effect and ±100 for the full control effect
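Compound effects on dopamine-evoked calcium signalling were measured in tetracycline-induced HEK293 Trex D1 cells. Dopamine at EC80 followed a 180 s compound pre-read, and fluorescence was tracked kinetically for 180 s more.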
TRHR agonist = qHTS for Small Molecule Agonists and Allosteric Enhancers of Human TRH Receptor: Primary Screen for Agonists. Thyrotropin-releasing hormone receptor (Homo sapiens), P34981. TRHR cells, calcium flux fluo-8, FDSS agonist mode. activation, % at 2 µM. 360,000 compounds, 0.18% hits. AID 493084, 2011; note: 0% is about no effect
Target sequence (P34981 whole entry, looked up): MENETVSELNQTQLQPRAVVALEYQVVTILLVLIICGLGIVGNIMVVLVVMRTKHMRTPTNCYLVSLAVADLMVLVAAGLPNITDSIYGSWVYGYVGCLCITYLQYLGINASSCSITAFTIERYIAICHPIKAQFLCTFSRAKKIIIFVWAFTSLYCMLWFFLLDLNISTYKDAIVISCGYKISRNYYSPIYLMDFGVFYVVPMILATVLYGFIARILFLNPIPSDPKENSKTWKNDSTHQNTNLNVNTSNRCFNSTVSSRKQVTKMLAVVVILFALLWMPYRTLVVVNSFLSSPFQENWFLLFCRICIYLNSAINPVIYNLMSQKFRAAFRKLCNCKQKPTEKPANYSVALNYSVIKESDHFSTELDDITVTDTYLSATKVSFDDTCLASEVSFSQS
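TRHR-expressing cells loaded with fluo-8 calcium dye; 23 nL library compound pin-transferred, kinetic FDSS fluorescence (Ex 480/Em 530) recorded about 180 s for agonist-induced calcium release, before a 10 nM TRH EC20 addition for potentiator mode.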
D1 potentiator = Potentiators of Human D1 Dopamine Receptor: qHTS. HEK293 TREx D1 cells, calcium flux, dopamine EC20 potentiation. potentiation, % at 10 µM. 360,000 compounds, 0.036% hits. D(1A) dopamine receptor (Homo sapiens), P21728. AID 504651, 2011; in the data active = potentiation above about 30%; note: 0% is about no effect
TRHR enhancer = qHTS for Small Molecule Agonists and Allosteric Enhancers of Human TRH Receptor: Primary Screen for Enhancers | Thyrotropin-releasing hormone receptor (Homo sapiens), P34981 | 360,000 compounds, 0.66% hits | TRHR cells, fluo-8 calcium fluorescence, EC20 TRH enhancement | enhancement, % at 2 µM | AID 493056, 2011; in the data active = enhancement above about 30%; note: 0% is about no effect
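Enhancer read-out: after compound pinning and an initial kinetic agonist-mode read, an EC20 of TRH (10 nM final) was injected and fluo-8 calcium signal (Ex 480/Em 530) followed at 1 s/cycle for 100 cycles in TRHR-expressing cells.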
* hit, by the source's call; ! = a repeat was not active. Sampled rows, rich in hits. Any-hit rate of the full collection: about 4.7%. Cut-off read from the data, not from the text of the source, unless noted: active = activation above about 30%; inactive = the rest.

SMILES	D1 agonist	D1 antag	TRHR agonist	D1 potentiator	TRHR enhancer
COc1cc(NC(=O)Cn2cnc3sc(C)c(S(=O)(=O)N4CCC(C)CC4)c3c2=O)cc(OC)c1OC	-1	4	0	2	2
Cc1cc(NC(=O)CSc2nnc(-c3ccccc3)c(-c3ccccc3)n2)no1	1	-78*	-1	-4	-15
Cc1nn2c(N3CCCC3)c3c(nc2c1-c1ccccc1)CCC3	0	0	-1	-1	-2
CC(C)Cc1ccc(C(C)C(=O)OCC(=O)c2c[nH]c3ccccc23)cc1 (stereo unspecified)	37*	-27	8	-4	-3
O=C(Oc1ccc(Nc2ncnc3ccccc23)cc1)c1cccnc1	-1	-47*	1	-3	-4
O=S(=O)(c1ccc(OC(F)(F)F)cc1)N1CCC(O)(c2cccc(C(F)(F)F)c2)CC1	34*	-5	7	-6	3
Cc1cc(C)c(S(=O)(=O)Nc2ccc(N(C)C)cc2)c(C)c1-n1cnnn1	1	-8	-1	-1	-6
O=C(CSc1cn(CC(=O)N2CCCC2)c2ccccc12)Nc1ccccc1C(F)(F)F	0	-44*	1	-7	2
CCOc1ccc(-c2nc(C#N)c(NC3CC3)o2)cc1	2	1	0	-1	32*
S=C(NCCc1ccc(Cl)cc1)NC1CCCCC1	17	-41*	3	-8	-4
CCOc1ccc(S(=O)(=O)N2CCC(n3c(C)nc4cccnc43)CC2)cc1	34*	-28	3	-6	0
COC(=O)Nc1ccc(S(=O)(=O)NNC(=O)c2c(O)c3ccccc3n(C)c2=O)cc1	3	-4	0	0	16
Cc1sc2ncnc(N/N=C/c3cccc(O)c3)c2c1C	1	3	0	6	2
CCOC(=O)C1CCCN(S(=O)(=O)c2ccc3c(c2)N(C)C(=O)CC(=O)N3C)C1 (stereo unspecified)	2	-45*!	0	0	0
CCOC(=O)/C=c1\s/c(=C\c2ccccc2C)c(=O)n1CC(=O)NCc1ccc2c(c1)OCO2	5	-57*	0	-10	-1
c1ccc(C2=NNC(c3ccco3)=Nc3ccccc32)cc1	5	-32*	-1	3	-1
CC(C)C(NC(=O)CN1C(=O)c2ccccc2C1=O)c1ccccc1 (stereo unspecified)	2	2	0	-7	-3
COc1ccc(C(=O)Nc2nnc(SCC(=O)NCC3CCCO3)s2)cc1OC (stereo unspecified)	3	-30*	0	-12	-6
COc1ccccc1C(=O)N1c2ccccc2C(C)(c2ccc(Cl)cc2)CC1(C)C (stereo unspecified)	5	4	1	4	-12
CC(Sc1nnc(-c2ccncc2)n1C)C(=O)Nc1ccc(N2CCOCC2)cc1 (stereo unspecified)	0	-1	0	-4	5
CCCc1nc2nc(C)c(NS(=O)(=O)c3ccc(C(C)(C)C)cc3)c(=O)n2[nH]1	-2	9	1	0	-1
O=C(Nc1ccc(C(=O)NCCCN2CCN(c3ccc(F)cc3)CC2)cc1)C1=CSCCO1	62*	-78*	10	-17	-3
N#CCCn1nc(-c2ccccc2)cc1Nc1ccccc1NC(=O)C(F)(F)F	22	12	2	-5	-1
Cc1cc(C)c2c(N)c(-c3nnc(SCc4ccc(Cl)cc4)n3C)sc2n1	0	-39*	0	3	-5
Cc1ccc(NCc2nnc3n2CCCCC3)cc1Cl	1	-9	0	-2	16
SMILES	D1 agonist	D1 antag	TRHR agonist	D1 potentiator	TRHR enhancer
CN1CCN(c2ccc(NC(=O)c3ccc4ccccc4c3)cc2)CC1	10	-71*	0	-16	-1
CCCc1ccc(Oc2c(-c3ccc(O)c(C)c3O)n[nH]c2C)cc1	35*	8	3	-4	2
Cc1cc(Cl)ccc1OCC(=O)OCC(=O)c1c(N)n(C)c(=O)n(C)c1=O	2	-13	1	5	3
COc1ccc(N=C2S/C(=C\c3ccc(N4CCOCC4)o3)C(=O)N2CCc2c[nH]c3ccccc23)cc1	17	-30*	0	-4	-18
O=[N+]([O-])c1cccc(-c2nn(-c3ccccc3)cc2CO)c1	2	1	2	5	4
COc1ccc(NC(=O)NCCN2CCN(c3cccc(Cl)c3)CC2)cc1	22	-61*	0	-8	-10
Cn1c(/C=C/c2ccccc2[N+](=O)[O-])nc2ccccc2c1=O	1	7	-1	8	-3
O=C(CCC(=O)OCc1ccc(C(=O)Oc2ccc(Cl)cc2)cc1)Nc1ccccc1	3	-12	1	-4	-2
O=C(Nc1cc(F)ccc1F)c1ccc(CN2CC(=O)N3CCCCC3C2=O)cc1 (stereo unspecified)	-1	-1	-1	3	16
Cc1nc(NC(=O)c2ccco2)sc1C(=O)O	2	-35*	1	-4	28
CN1C(=O)/C(=C/C=C2\SCCN2C)SC1=S	19	-2	13	6	-1
COc1cc(N)c(C(=O)c2nccc3cc(OC)c(OC)cc23)cc1OC	15	27	0	-3	-5
O=C(Nc1cc2c3c(c1)CC(=O)N3CCC2)c1ccccc1Br	0	1	0	-8	34*
Cc1ccccc1OC(=O)CSc1nnc(-c2ccc(F)cc2)o1	4	13	0	-2	11
Cc1ccc(C(=O)n2nc(C)c(S(=O)(=O)N3CCCCCC3)c2C)cc1C	4	-15	0	-3	35*
CCCOc1ccc(C(=O)Nc2ccc(S(=O)(=O)N3CCN(C)CC3)cc2)cc1	10	-72*	0	-11	-2
Cc1ccc(C(=O)NNC(=O)c2ccco2)cc1	3	11	0	8	6
Cc1ccccc1C(=O)N(C)c1ccccc1C(=O)NCc1ccccc1	1	5	0	4	-4
COC(=O)c1nnn(CC(=O)NC(=O)Nc2ccccc2F)c1C(=O)OC	5	5	1	-6	31*!
O=C(NCc1cccs1)C1CC(c2ccc(Cl)cc2)=NO1 (stereo unspecified)	8	-33*	-2	-6	-1
Cc1cc(NC(=O)/C=C/c2cccc(F)c2)n(-c2nc3ccccc3[nH]2)n1	2	-25	0	-13	1
N/C(=N\OC(=O)COc1ccc([N+](=O)[O-])cc1)c1cccnc1	2	-2	0	38*	4
